From PubChem
Most compounds without a hit are left out; they make up all but 10% or so of the library.
p97 ATPase inh = inhibitors of human p97 ATPase, primary screen, biochemical. Transitional endoplasmic reticulum ATPase (Homo sapiens), P55072. recombinant p97 ATPase, Kinase-Glo ATP luminescence, 3 h. inhibition, % at 8 µM. actives 0.42% (n = 220,000); in the data active = inhibition above about 15%;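 note: 0% = DMSO vehicle and 100% = wells lacking enzyme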
Target sequence (P55072 whole entry, looked up): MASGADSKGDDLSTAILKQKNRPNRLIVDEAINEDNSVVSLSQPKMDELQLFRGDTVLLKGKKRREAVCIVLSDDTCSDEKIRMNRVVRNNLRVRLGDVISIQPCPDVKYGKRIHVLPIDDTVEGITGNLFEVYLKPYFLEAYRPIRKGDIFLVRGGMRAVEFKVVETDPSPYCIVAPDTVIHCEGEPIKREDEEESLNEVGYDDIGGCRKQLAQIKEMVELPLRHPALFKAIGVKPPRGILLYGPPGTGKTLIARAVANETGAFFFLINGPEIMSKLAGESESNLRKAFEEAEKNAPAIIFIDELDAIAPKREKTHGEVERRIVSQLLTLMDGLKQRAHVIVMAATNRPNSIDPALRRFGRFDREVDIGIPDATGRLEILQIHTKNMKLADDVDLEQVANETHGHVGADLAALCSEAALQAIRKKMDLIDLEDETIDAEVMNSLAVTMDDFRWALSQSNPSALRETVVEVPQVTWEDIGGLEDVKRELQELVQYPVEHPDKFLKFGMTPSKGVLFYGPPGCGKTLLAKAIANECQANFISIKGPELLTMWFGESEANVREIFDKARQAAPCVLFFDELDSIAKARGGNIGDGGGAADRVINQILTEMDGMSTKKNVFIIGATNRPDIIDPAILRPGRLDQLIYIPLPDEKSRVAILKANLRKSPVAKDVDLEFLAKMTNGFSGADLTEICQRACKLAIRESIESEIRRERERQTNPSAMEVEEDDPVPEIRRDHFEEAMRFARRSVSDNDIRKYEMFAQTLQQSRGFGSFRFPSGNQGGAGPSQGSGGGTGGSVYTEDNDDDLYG
Lmaj promast = Leishmania major promastigote growth inhibition, primary screen; inhibition, % at 10 µM; actives 9% (n = 200,000); Leishmania major promastigotes, resazurin fluorescence viability; in the data active = inhibition above about 50%;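 note: promastigotes grown with compound for 44 hours at 28 °C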
PTEN del growth = growth suppression of PTEN-null HCT116, primary screen, cell-based, CellTiter-Glo. HCT116 PTEN-null viability, 60 h; stronger effect = lower value. viability, % at 10 µM. actives 1.2% (n = 140,000);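 active = viability at or below a set limit, 4 SD under the median of all tested compounds, cut at about 3.7% in these data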;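 note: PTEN knockout HCT116 line with beta catenin targeted HCT116 as companion control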
bCat KO growth = primary screen for growth suppressors in beta-catenin knockout HCT116 cells (colon tumor, human). HCT116 beta-catenin knockout viability, CellTiter-Glo, 60 h; stronger effect = lower value. viability, % at 10 µM. actives 1.5% (n = 140,000). AID 818, 2007;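 active = viability at or under a set limit, the compound median less 4 SD, cut at about 6% in these data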;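 note: 0% = Hyamine 1622 control at 20 µM and 100% = untreated cell control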
ROMK mod = ROMK potassium channel modulators, primary screen, cell-based, thallium flux, MLSMR library; ATP-sensitive inward rectifier potassium channel 1 (Homo sapiens), P48048; Tet-inducible ROMK, thallium flux fluorescence; actives lie on both sides; B-score at 10 µM; actives 2% (n = 130,000);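 active = signal ratio slope over the read window, or its plate-corrected B-score, at least 3 SD from the plate mean, either direction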;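 note: B-score of the F/F0 ratio slope over 7 to 12 s after thallium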
Insulin prom inh = inhibitors of insulin promoter-driven GFP, primary screen, imaging, TRM-6 cells (human fetal islet line), eGFP reporter, cell count. reporter expression induced with tamoxifen. inhibition, % at 2 µM. actives 0.9% (n = 130,000);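 active = inhibition above the mean plus 3 SD, with well images judged a real hit on visual review, cut at about 60% in these data, passing the limit was not always enough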
Starred values were filed as active, the others as inactive; . = no result given.

SMILES | p97 ATPase inh | Lmaj promast | PTEN del growth | bCat KO growth | ROMK mod | Insulin prom inh
Cc1cc(C)cc(N=c2c([N+](=O)[O-])nn(-c3ccc4c(c3)OCCO4)n2O)c1 | -1.6 | 84.7* | . | . | 1.59 | 36.4
CCn1nnc(-c2ccccc2NS(=O)(=O)c2ccc(C(=O)OC)cc2)n1 | -2.4 | -1.1 | 41.3 | 42.7 | -1.02 | -13.9
O=C(CSc1ccc2c(c1)OCCO2)Nc1ccc(Br)cc1 | 5.1 | 67.0* | 80.0 | 71.5 | . | 47.1
Cn1c(=O)c2c(ncn2CC(COCc2ccccc2)OCc2ccccc2)n(C)c1=O (stereo unspecified) | -4.6 | . | . | . | . | .
CC(Nc1ccc2c(c1)OCCO2)C(=O)N1c2ccccc2CC1C (stereo unspecified) | 1.6 | -1.0 | . | . | 0.00597 | .
CC(Cc1cccs1)NC(=O)Nc1ccc(Cl)c(Cl)c1 (stereo unspecified) | 0.2 | 61.4* | 25.0 | 37.2 | -2.13 | -37.0
O=C(CC12CC3CC(CC(C3)C1)C2)NCc1ccncc1 | -2.3 | -0.5 | 86.6 | 72.7 | 0.375 | .
Cc1cc(C(=O)CSc2nc(N)cc(=O)[nH]2)c(C)n1-c1ccc(OC(F)F)cc1 | 3.8 | 98.0* | . | . | -0.0825 | .
Cc1cc2oc3c(c(=O)c2cc1C)C(c1cccc(Br)c1)N(Cc1ccco1)C3=O (stereo unspecified) | 0.2 | 28.0 | 1.4* | 1.8* | -0.061 | 28.6
COc1ccc(NC(=O)CSc2c3c(nc4ccccc24)CCCC3)c(OC)c1 | -2.4 | 35.1 | 10.9 | 5.9* | -1.16 | -6.7
COc1ccc(NC(=O)Cn2nnc(-c3ccccc3NS(=O)(=O)c3ccc(OC)cc3)n2)cc1 | 3.9 | 68.8* | 11.5 | 10.2 | 0.117 | -24.0
Cc1ccc(N=C2SC(C(=O)O)CC(=O)N2C)cc1C (stereo unspecified) | -2.8 | -7.5 | . | . | 0.32 | 42.9
CCO[C@@H]1OC(C(=O)N2CCN(Cc3ccc4c(c3)OCO4)CC2)=C[C@H](C2CCCCC2)[C@H]1CCCO | -0.7 | 66.8* | . | . | . | .
CN(Cc1ccccc1)CC(O)COc1ccc(CNCc2nccn2C)cc1 (stereo unspecified) | -7.6 | 19.7 | . | . | -0.681 | .
CN(Cc1ccccc1)C(=O)c1oc(=O)c2ccccc2c1-c1ccccc1 | -0.9 | 55.2* | 75.9 | 81.5 | -2.17 | -11.1
COC(=O)c1ccc(N/C=C\C(=O)c2ccc3c(c2)OCO3)cc1 | 8.4 | -6.5 | . | . | 1.14 | 50.0
COC(=O)c1cccc(NC(=O)CC2C(=O)NCCN2C(=O)c2ccc(F)cc2F)c1 (stereo unspecified) | -2.4 | . | . | . | . | .
Cc1ccc(-n2c(CCc3ccccc3)nnc2SCC(=O)NCc2ccccc2)cc1C | -6.4 | 54.0* | 73.0 | 78.6 | 0.024 | .
C#CCN(C)CC/C=C1\c2ccccc2CSc2ccccc21 | 0.1 | 65.0* | 58.5 | 65.1 | 0.522 | 33.3
CCOC(=O)c1c(C)[nH]c(C(=O)N/N=C\c2ccccc2O)c1C | 3.2 | 99.9* | 7.6 | 7.0 | . | .
CN(C)CCNC(=O)COc1ccc(C23CC4CC(CC(C4)C2)C3)cc1 | -1.9 | 100.5* | . | . | -0.14 | .
O=C(NCCCN1CCOCC1)c1ccco1 | 1.2 | -1.3 | 100.7 | 94.2 | 0.874 | 3.2
C=CCOc1ccc(C(=O)CC)cc1OC | 5.8 | 41.6 | 106.9 | 100.9 | . | -10.3
Cc1cnccc1CNC(=O)CC1C(=O)NCCN1CC(C)(C)C (stereo unspecified) | -0.8 | -9.7 | . | . | -0.515 | -64.3
N#Cc1ncc(-c2ccc3c(c2)OCCOCCOCCOCCOCCO3)nc1C#N | 0.1 | 95.5* | 2.8* | 3.8* | . | -123.3
SMILES | p97 ATPase inh | Lmaj promast | PTEN del growth | bCat KO growth | ROMK mod | Insulin prom inh
CN(C)/C=C(\C#N)C(N)=C(C#N)C#N | 6.7 | 2.9 | . | . | -0.54 | .
Cc1ccc2c(c1)N(CC(=O)NCCc1c[nH]c3ccccc13)C(=O)CO2 | 7.5 | 53.3* | 92.0 | 84.7 | -1.21 | .
CN(Cc1ccccc1)CC(O)COc1ccc(CNCCc2cccnc2)cc1 (stereo unspecified) | 1.0 | 82.8* | . | . | 0.475 | .
CCN1CC(CN(C)Cc2nc(-c3ccc(C(F)(F)F)cc3)oc2C)CC1=O (stereo unspecified) | -1.9 | 55.7* | . | . | -0.255 | .
CCOC(=O)N1CCC(N2CCCC(C(=O)c3ccc4cc(OC)ccc4c3)C2)CC1 (stereo unspecified) | -2.0 | 97.7* | . | . | -0.798 | 14.3
Cc1cccc(Nc2nnc(SCC(=O)NCc3cccs3)s2)c1 | 0.3 | 6.9 | . | . | -1.31 | -11.8
COc1ccc(C(=O)C2CCCN(Cc3ccc(C#CCCO)cc3)C2)cc1F (stereo unspecified) | -0.2 | 50.0* | . | . | -0.412 | 8.3
Cc1nn(-c2ccccc2)c(Cl)c1/C=C1\SC(=S)N(CCCCCC(=O)O)C1=O | -1.1 | . | . | . | . | .
Cc1cc(C)cc(OCC(=O)O/N=C(\N)c2cccnc2)c1 | 5.9 | . | . | . | 0.179 | .
O=[N+]([O-])c1nn(-c2ccc3c(c2)OCCO3)n(O)c1=Nc1ccc(Cl)cc1 | 3.7 | 77.4* | 78.8 | 90.8 | 0.938 | .
Cc1cccc2c1N(C(=O)CN1C(=O)c3ccccc3C1=O)C(C)(C)c1ssc(=S)c1-2 | 7.6 | 39.3 | 82.3 | 83.9 | -2.77 | 0.0
CSCc1cc(N2CCCC2)nc(-c2ccccc2)n1 | 2.5 | 68.3* | . | . | -1.14 | 0.0
COc1ccc(C(=O)NCC(c2cccnc2)N2CCN(c3ccccc3OC)CC2)cc1OC (stereo unspecified) | 2.1 | 74.0* | 71.8 | 78.6 | . | .
Cc1ccc(NC(=O)NC2CCCN2S(=O)(=O)c2ccc(Cl)cc2)cc1 (stereo unspecified) | 1.2 | 62.4* | 87.3 | 89.5 | . | 10.0
CCNS(=O)(=O)c1cccc(C(=O)c2c(C)cc3ccccn23)c1 | 3.2 | -0.3 | 96.5 | 95.2 | -1.48 | -15.4
O=C(O)c1ccccc1C(=O)Nc1ccc(Br)c(C(F)(F)F)c1 | -2.5 | . | . | . | . | .
CCN(CC)S(=O)(=O)c1ccc(NC(=S)NC(=O)CC(C)C)cc1 | 5.0 | 1.1 | 85.4 | 82.3 | -0.0358 | 19.2
COc1ccccc1NC(=O)c1cc2ccccc2o/c1=N\O | . | . | 2.7* | 4.5* | . | .
CCOC(=O)c1cnc(-n2nc(C)cc2C)nc1NCCc1ccccc1 | 0.9 | 99.5* | 2.9* | 2.2* | -1.16 | -7.1
O=C(Cn1nc(-c2ccccc2)ccc1=O)NCCCN1CCOCC1 | 7.0 | . | . | . | -0.699 | .
O=C(CCCCn1c(=O)c2ccccc2n(Cc2ccccc2F)c1=O)NC1CCN(Cc2ccccc2)CC1 | 8.9 | 72.3* | . | . | 0.066 | -46.0
COc1ccc(-n2c(C)cc(C(=O)CCl)c2C)cc1 | -0.1 | 100.6* | . | . | -0.341 | -18.5
CN(C)Cc1c(-c2ccc(Cl)cc2)nc2ccc(Cl)cn12 | 3.1 | 68.1* | . | . | -1.31 | .
Cc1ccccc1NC(=O)CN1C(=O)COc2ccc(Cl)cc21 | 15.0* | -7.5 | 98.2 | 92.4 | . | .
CCCCN1C2=C(C(=O)CC(C)(C)C2)C(c2ccccc2)C2=C1c1ccccc1C2=O (stereo unspecified) | -7.0 | 83.7* | 77.1 | 72.3 | . | 53.3
